Among the test systems are SK-MEL-2 melanoma; EKVX NSCLC; SN12C renal; UO-31 renal; TK-10 renal; ACHN renal; CAKI-1 renal; A498 renal; CCRF-CEM leukemia; MOLT-4 leukemia.
Common to all, as to test: NCI-60 one-dose screen, 48 h (100 = growth as untreated, 0 = no growth, -100 = all killed)
What all share (settings): 10 µM unless noted

The panel holds about 83,000 compounds, 20% with a hit somewhere; the sample as a whole holds those more often.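 48-hour exposure, single concentration, 96-well plates; percent growth endpoint where 0 means no net growth. Active: below 10.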 A number with no mark means an inactive call. The source made the active and inactive calls.

In the case of `O=C(NO)c1ccc(Cn2c(=O)n(-c3ccccc3)c(=O)c3ccccc32)cc1`, the growth in the assay on SK-MEL-2 melanoma is 5.92% (active); in the assay on EKVX NSCLC, 21.6%; in the assay on SN12C renal, 44.1%; in the assay on UO-31 renal, 50.5%; in the assay with TK-10 renal, 28.1%; in the assay with ACHN renal, 55.7%. Further, the growth with CAKI-1 renal is 56.9%; with A498 renal it was -10.7% (active); in the assay on CCRF-CEM leukemia it was 2% (active); with MOLT-4 leukemia it was -2.07% (active).

On to `NC(N)=N/N=C/c1ccc(-c2ccc(-c3ccc(Cl)cn3)s2)cc1`, for which the growth in the assay with SK-MEL-2 melanoma was 109%; with EKVX NSCLC, 98.9%; with SN12C renal, 89.8%; in the assay with UO-31 renal, 78%; in the assay with TK-10 renal it was 112%; in the assay on ACHN renal it was 92.2%. In addition, the growth in the assay with CAKI-1 renal was 81.5%; in the assay on A498 renal, 88.8%; in the assay on CCRF-CEM leukemia it was 29.7%; with MOLT-4 leukemia it was 73.7%.

In the case of `CC1(c2ccccc2)OC1C(=O)O` (stereo not given), the growth in the assay on SK-MEL-2 melanoma is 107%; in the assay with EKVX NSCLC it was 107%; in the assay with SN12C renal it was 106%; in the assay with UO-31 renal it was 84.5%; with TK-10 renal it was 102%; with ACHN renal, 102%. The growth with CAKI-1 renal was 94%; in the assay on A498 renal, 109%; in the assay with CCRF-CEM leukemia it was 101%; in the assay on MOLT-4 leukemia, 101%.

For the compound `Cc1ccc2c(c1)c(-c1nc(-c3c[nH]c4ncccc34)cs1)cn2C`, the growth with SK-MEL-2 melanoma is 99.3%; with EKVX NSCLC it was 35.1%; in the assay with SN12C renal, 90.9%; with UO-31 renal it was 86.2%; with TK-10 renal, 81.5%; with ACHN renal, 98.6%. For the same compound, the growth is 107% in the assay with CAKI-1 renal, 112% in the assay with A498 renal, 77.7% in the assay on CCRF-CEM leukemia and 75.2% in the assay on MOLT-4 leukemia.

For the compound `CC(=O)O[C@@H]1CCN2C(=O)N(C)c3ccccc3[C@@H]2C1`, the growth was 102% with SK-MEL-2 melanoma; 114% with EKVX NSCLC; 98.9% with SN12C renal; 94.5% with UO-31 renal; 99.6% with TK-10 renal; 98.6% in the assay on ACHN renal. Moreover, the growth was 95.3% in the assay on CAKI-1 renal, 114% with A498 renal, 105% in the assay with CCRF-CEM leukemia and 99.6% in the assay on MOLT-4 leukemia.

On to `COC(=O)C(Cc1ccccc1)n1cc(COc2nc(Cl)nc(Nc3ccc(Cl)cc3)n2)nn1` (stereo not given), for which the growth in the assay with SK-MEL-2 melanoma was 97.2%; in the assay with EKVX NSCLC it was 95.4%; with SN12C renal, 96.5%; with UO-31 renal, 72.6%; with TK-10 renal it was 104%; in the assay with ACHN renal, 102%. Moreover, the growth is 92.1% with CAKI-1 renal, 61.6% in the assay with A498 renal, 96.5% in the assay on CCRF-CEM leukemia and 91.3% in the assay with MOLT-4 leukemia.

As for `COc1cc(-c2cc3cc(O)ccc3oc2=O)cc(OC)c1OC`, the growth is 92.7% in the assay on SK-MEL-2 melanoma; 78.7% in the assay with EKVX NSCLC; 93.6% in the assay on SN12C renal; 66.7% in the assay on UO-31 renal; 104% in the assay on TK-10 renal; 81.8% in the assay with ACHN renal. In addition, the growth in the assay on CAKI-1 renal is 84.6%; with A498 renal, 100%; in the assay on CCRF-CEM leukemia it was 94.5%; in the assay on MOLT-4 leukemia, 94.2%.

On to `CCOc1ccc(NC(=O)c2ccccc2-c2ccccc2C(=O)O)cc1`, for which the growth was 101% in the assay with SK-MEL-2 melanoma; 101% in the assay on EKVX NSCLC; 100% in the assay with SN12C renal; 88.7% in the assay with UO-31 renal; 110% in the assay with TK-10 renal; 107% in the assay with ACHN renal. Also, the growth was 98.9% with CAKI-1 renal, 93.3% in the assay on A498 renal, 99.5% with CCRF-CEM leukemia and 83.6% in the assay with MOLT-4 leukemia.

In the case of `CC(C)(C)c1nc(-c2ccc(O)c(O)c2)cs1`, the growth in the assay on SK-MEL-2 melanoma was 93.3%; in the assay on EKVX NSCLC it was 88.9%; in the assay on SN12C renal, 59.5%; in the assay on UO-31 renal, 39.5%; in the assay with TK-10 renal, 89.2%; with ACHN renal it was 50%. In addition, the growth in the assay on CAKI-1 renal was 54.8%; with A498 renal, 104%; in the assay on CCRF-CEM leukemia it was 26.4%; in the assay on MOLT-4 leukemia, 44.1%.

For `c1ccc(CN2C(c3ccccc3)=Nc3ccccc3C2c2c[nH]c3ccccc23)cc1` (stereo not given), the growth with SK-MEL-2 melanoma is 69%; with EKVX NSCLC, 37.3%; in the assay with SN12C renal, 36.4%; in the assay on UO-31 renal, 24.5%; in the assay with TK-10 renal, 45.8%; in the assay on ACHN renal, 51.4%. The growth in the assay with CAKI-1 renal is 35.9%; with A498 renal it was 63.6%; in the assay on CCRF-CEM leukemia, 32.4%; in the assay with MOLT-4 leukemia it was 2.6% (active).

As to `C=C(C)[C@@H]1CC[C@]2(C=O)CC[C@]3(C)[C@H](CC[C@@H]4[C@@]5(C)C/C(=C/c6cccnc6)C(=O)C(C)(C)[C@@H]5CC[C@]43C)[C@@H]12`, the growth in the assay with SK-MEL-2 melanoma was 88.5%; in the assay on EKVX NSCLC, 88.5%; in the assay on SN12C renal, 77.1%; in the assay with UO-31 renal, -33.9% (active); in the assay on TK-10 renal, 134%; in the assay on ACHN renal it was 61.6%. Also, the growth in the assay with CAKI-1 renal was 50.1%; with A498 renal, 98.3%; with CCRF-CEM leukemia, 27.7%; in the assay on MOLT-4 leukemia it was 49.9%.

As to `CC[C@]12C=CCN3CC[C@@]4(c5cc([C@H]6CCC(=O)N6)c(OC)cc5N(C)[C@H]4[C@@](O)(C(=O)OC)[C@@H]1OC(C)=O)[C@@H]32`, the growth in the assay with SK-MEL-2 melanoma was 98.4% [2.5 µM]; in the assay on EKVX NSCLC it was 111% [2.5 µM]; in the assay on SN12C renal, 96.9% [2.5 µM]; with UO-31 renal it was 86.3% [2.5 µM]; with TK-10 renal, 106% [2.5 µM]; with ACHN renal, 90% [2.5 µM]. Besides, the growth in the assay on CAKI-1 renal was 94.4% [2.5 µM]; in the assay on A498 renal, 116% [2.5 µM]; with CCRF-CEM leukemia, 99.6% [2.5 µM]; in the assay with MOLT-4 leukemia, 102% [2.5 µM].

For the compound `O=C(Nc1ccc(/C=C2\SC(=O)N(Cc3ccc(OC(F)(F)F)cc3)C2=O)cc1)c1ccc(Cl)c([N+](=O)[O-])c1`, the growth in the assay with SK-MEL-2 melanoma is 92.6%; with EKVX NSCLC, 91.1%; in the assay with SN12C renal it was 81.6%; in the assay on UO-31 renal it was 67.9%; in the assay with TK-10 renal, 98.5%; in the assay on ACHN renal, 89.3%. The growth was 85.7% with CAKI-1 renal, 82.2% with A498 renal, 77% in the assay with CCRF-CEM leukemia and 78.4% with MOLT-4 leukemia.

Source of the values: PubChem BioAssay (NCI).
